PubChem BioAssay
For part of these data: Entries with a potency or affinity are not part of this list. The source made the active and inactive calls. Unless noted, how the calls were made is not given here.

Experiments:
[1] = antimalarial activity against Dd2 strain (AID 2302;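 active means growth inhibition above 50% at the single 2 µM test dose, taken to imply half-maximal potency below 2 µM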;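 further: 0% = DMSO untreated growth and 100% = chloroquine plus artemisinin killed control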); conditions: P. falciparum Dd2 in RBCs, LDH growth readout, 72 h; at 2 µM; hits give high values
[2] = HepG2 cytotoxicity, primary screen, cytotoxicity control for P. falciparum antimalarial project, cell-based, ATP luminescence (AID 2303;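 active means inhibition above 50%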;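 further: 0% = DMSO wells and 100% = digitonin-killed cells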); conditions: HepG2 viability, 24-48 h, at 10 µM, hits give high values
[3] = target: L-lactate dehydrogenase (Plasmodium falciparum (isolate CDC / Honduras)) (UniProt Q27743); experiment: PfLDH activity inhibition – cell lysate, 3D7 strain, counter-screen for P. falciparum growth inhibition project (AID 2304);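 further: 0% = vehicle and 100% = reference inhibitor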; conditions: P. falciparum 3D7 crude extract, LDH APAD/NBT absorbance; at 2 µM; hits give high values
Chain of L-lactate dehydrogenase (Plasmodium falciparum (isolate CDC / Honduras)) (Q27743 whole entry, looked up): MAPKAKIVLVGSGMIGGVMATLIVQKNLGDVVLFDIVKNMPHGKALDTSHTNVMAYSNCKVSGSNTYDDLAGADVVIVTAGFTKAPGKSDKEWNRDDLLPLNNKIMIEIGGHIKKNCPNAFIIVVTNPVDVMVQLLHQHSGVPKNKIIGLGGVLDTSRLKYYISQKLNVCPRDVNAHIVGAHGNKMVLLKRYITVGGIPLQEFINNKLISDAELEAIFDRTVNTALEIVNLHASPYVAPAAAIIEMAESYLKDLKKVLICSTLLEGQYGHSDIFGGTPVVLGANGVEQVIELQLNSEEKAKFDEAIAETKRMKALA

[4] = inhibition of 3D7 malaria parasite growth – strain 3D7 (AID 2306);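 further: 0% = DMSO wells and 100% = chloroquine plus artemisinin control wells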; conditions: P. falciparum 3D7 erythrocytic growth, LDH absorbance, 72 h; at 2 µM; hits give high values
[5] = target: Calcium-dependent protein kinase 1 (Plasmodium falciparum (isolate 3D7)) (UniProt P62344); experiment: PfCDPK1 kinase inhibitors, biochemical, TCAMS library (AID 1159585; cut-off not given, nearly all actives have IC50 up to about 0.98 µM;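 further: inhibitors leave more ATP so luminescence rises with inhibition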); conditions: recombinant PfCDPK1, Kinase-Glo ATP depletion luminescence
Chain of Calcium-dependent protein kinase 1 (Plasmodium falciparum (isolate 3D7)) (P62344 whole entry, looked up): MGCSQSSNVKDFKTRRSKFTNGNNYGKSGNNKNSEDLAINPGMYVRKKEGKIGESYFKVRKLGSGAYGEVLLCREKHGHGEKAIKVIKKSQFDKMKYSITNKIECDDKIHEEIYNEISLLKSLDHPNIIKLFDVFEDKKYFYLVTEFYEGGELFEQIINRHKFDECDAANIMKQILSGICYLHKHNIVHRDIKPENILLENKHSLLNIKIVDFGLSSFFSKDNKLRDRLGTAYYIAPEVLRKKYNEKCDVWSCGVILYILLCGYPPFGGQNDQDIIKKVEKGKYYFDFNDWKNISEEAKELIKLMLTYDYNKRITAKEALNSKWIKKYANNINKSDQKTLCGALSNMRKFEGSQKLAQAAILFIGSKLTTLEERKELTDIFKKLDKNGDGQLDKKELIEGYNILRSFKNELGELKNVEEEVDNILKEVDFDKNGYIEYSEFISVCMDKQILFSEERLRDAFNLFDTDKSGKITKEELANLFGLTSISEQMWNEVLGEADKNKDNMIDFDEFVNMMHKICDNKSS

[6] = target: Plasmodium falciparum protein kinase 6 (PK6, PF3D7_1337100) (UniProt Q8IDW1); experiment: PfPK6 kinase inhibitors, biochemical, TCAMS library (AID 1159586); conditions: recombinant PfPK6, Kinase-Glo ATP depletion luminescence
Chain of Plasmodium falciparum protein kinase 6 (PK6, PF3D7_1337100) (Q8IDW1 1-305): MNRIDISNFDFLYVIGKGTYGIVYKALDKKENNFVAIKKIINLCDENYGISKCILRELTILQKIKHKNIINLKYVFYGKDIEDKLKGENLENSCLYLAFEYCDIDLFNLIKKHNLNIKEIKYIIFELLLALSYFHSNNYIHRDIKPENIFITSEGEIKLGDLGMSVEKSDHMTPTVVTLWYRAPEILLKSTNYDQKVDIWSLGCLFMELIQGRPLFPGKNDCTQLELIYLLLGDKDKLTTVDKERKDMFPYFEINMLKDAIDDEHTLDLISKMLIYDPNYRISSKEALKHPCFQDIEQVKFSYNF

[7] = target: Protein kinase 7 (PK7), Plasmodium falciparum 3D7 (PF3D7_0213400) (UniProt Q7YTF7); experiment: inhibition of Plasmodium PK7 catalytic activity – biochemical, TCAMS antimalarial set, Kinase-Glo luminescence (AID 1159587); conditions: recombinant PfPK7, Kinase-Glo ATP depletion luminescence
Chain of Protein kinase 7 (PK7), Plasmodium falciparum 3D7 (PF3D7_0213400) (Q7YTF7 1-343): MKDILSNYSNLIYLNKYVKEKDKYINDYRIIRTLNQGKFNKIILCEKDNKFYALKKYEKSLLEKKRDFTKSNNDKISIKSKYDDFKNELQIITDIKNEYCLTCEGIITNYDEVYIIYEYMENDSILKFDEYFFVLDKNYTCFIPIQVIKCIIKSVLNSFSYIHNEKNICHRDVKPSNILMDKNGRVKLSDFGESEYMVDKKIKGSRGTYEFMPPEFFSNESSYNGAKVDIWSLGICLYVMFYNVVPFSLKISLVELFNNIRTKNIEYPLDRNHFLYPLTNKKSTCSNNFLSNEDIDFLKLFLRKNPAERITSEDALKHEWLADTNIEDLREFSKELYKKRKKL

[8] = target: Calcium-dependent protein kinase 4 (Plasmodium falciparum (isolate 3D7)) (UniProt Q8IBS5); experiment: PfCDPK4 kinase inhibitors, biochemical, TCAMS library (AID 1159588; cut-off not given, nearly all actives have IC50 up to about 0.91 µM); conditions: recombinant PfCDPK4, Kinase-Glo ATP depletion luminescence
Chain of Calcium-dependent protein kinase 4 (Plasmodium falciparum (isolate 3D7)) (Q8IBS5 whole entry, looked up): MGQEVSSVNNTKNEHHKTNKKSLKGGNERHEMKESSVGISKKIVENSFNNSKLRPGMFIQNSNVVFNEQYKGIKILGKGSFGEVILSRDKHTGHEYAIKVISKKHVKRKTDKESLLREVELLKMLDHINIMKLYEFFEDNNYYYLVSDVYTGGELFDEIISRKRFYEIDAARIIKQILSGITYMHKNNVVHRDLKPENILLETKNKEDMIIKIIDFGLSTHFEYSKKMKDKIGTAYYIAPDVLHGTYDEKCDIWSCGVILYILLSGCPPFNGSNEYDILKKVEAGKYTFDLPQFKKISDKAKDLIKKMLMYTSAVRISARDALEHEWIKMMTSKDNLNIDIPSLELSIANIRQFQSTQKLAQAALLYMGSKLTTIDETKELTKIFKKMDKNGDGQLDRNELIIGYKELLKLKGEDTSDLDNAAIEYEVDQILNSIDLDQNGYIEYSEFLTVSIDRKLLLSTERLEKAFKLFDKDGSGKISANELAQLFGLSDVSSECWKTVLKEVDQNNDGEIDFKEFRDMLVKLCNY

C=CCOC(=O)N1CCC(CNCc2cccc(-c3cccc(-c4nc5ccc(F)cc5[nH]4)c3)c2)C1 (stereo not drawn)
active: growth inhibition [4] 102%
inactive: growth inhibition [1] 49% | inhibition [2] 20% | inhibition [3] 0% | outcome [5] | outcome [6] | outcome [7] | outcome [8]

COc1ccc(NC(=O)c2csc(-c3cc(NC(=O)c4ccnc(N5CCCC5)c4)ccc3C)c2)cc1N1CCN(C)CC1
inactive: inhibition [2] 4% | inhibition [3] 1% | outcome [5] | outcome [6] | outcome [7] | outcome [8]
active: growth inhibition [1] 80% | growth inhibition [4] 100%

COc1cc(Cc2cnc(N)nc2N)cc(OCCCOc2ccccc2)c1OC
inactive: growth inhibition [1] 2% | inhibition [2] 7% | inhibition [3] -4% | outcome [5] | outcome [6] | outcome [7] | outcome [8]
active: growth inhibition [4] 94%

COc1cccc(CNC(=O)[C@@H]2CN(C(=O)c3ccccc3)CCN2)c1
inactive: growth inhibition [1] -1% | inhibition [2] 4% | inhibition [3] -2% | outcome [5] | outcome [6] | outcome [7] | outcome [8]
active: growth inhibition [4] 92%

CCc1c(CCNCCCCCNCCc2ccc(OC)c(OC)c2CC)ccc(OC)c1OC
inactive: growth inhibition [1] 1% | inhibition [3] -1% | outcome [5] | outcome [6] | outcome [7] | outcome [8]
active: inhibition [2] 59% | growth inhibition [4] 101%

Cc1nnnn1-c1ccc(C(=O)N2CCC3(CC2)CN(Cc2ccc(Cl)c(Cl)c2)C(=O)O3)cc1
inactive: inhibition [2] 2% | inhibition [3] 2% | outcome [5] | outcome [6] | outcome [7] | outcome [8]
active: growth inhibition [1] 99% | growth inhibition [4] 101%

N=C(N)c1ccc(OCc2cccc(COc3ccc(C(=N)N)cc3I)c2)c(I)c1
inactive: inhibition [2] 7% | inhibition [3] 2% | outcome [5] | outcome [6] | outcome [7] | outcome [8]
active: growth inhibition [1] 100% | growth inhibition [4] 102%

O=C(/C=C/c1ccc(Cl)c(Cl)c1)NCCCCN1CCCN(C(=O)Nc2ccc(C(F)(F)F)cc2)CC1
active: growth inhibition [4] 94%
inactive: growth inhibition [1] -1% | inhibition [2] 35% | inhibition [3] 5% | outcome [5] | outcome [6] | outcome [7] | outcome [8]

CCc1c(C(=O)NC2CCC(N3CCC(c4ccccc4OC)CC3)CC2)[nH]c2ccc(Br)cc12 (stereo not drawn)
inactive: inhibition [3] -1% | outcome [5] | outcome [6] | outcome [7] | outcome [8]
active: growth inhibition [1] 98% | inhibition [2] 85% | growth inhibition [4] 101%

N#Cc1ccc(-c2ccc(C(=O)NCCCCN3CCC(c4cn(CCO)c5ccccc45)CC3)cc2)cc1
active: growth inhibition [4] 93%
inactive: growth inhibition [1] 43% | inhibition [2] 23% | inhibition [3] 4% | outcome [5] | outcome [6] | outcome [7] | outcome [8]

CNCc1ccc2nc(-c3coc(Cc4cc(Cl)ccc4OCC(C)C)n3)[nH]c2c1
active: growth inhibition [1] 95% | growth inhibition [4] 101%
inactive: inhibition [2] 34% | inhibition [3] 2% | outcome [5] | outcome [6] | outcome [7] | outcome [8]

Oc1ccc(CCNc2nc(NCCCOc3ccccc3-c3ccncc3)nc(N3CCNCC3)n2)cc1
inactive: growth inhibition [1] -3% | inhibition [2] 8% | inhibition [3] 1% | outcome [5] | outcome [6] | outcome [7] | outcome [8]
active: growth inhibition [4] 96%

Clc1ccc2nnc(-c3c(Cl)cccc3Cl)n2n1
active: growth inhibition [1] 60% | growth inhibition [4] 96%
inactive: inhibition [2] 29% | inhibition [3] -3% | outcome [5] | outcome [6] | outcome [7] | outcome [8]

CN1CCCN(Cc2cccc(-c3cccc(NC(=O)c4ccc(Cl)cc4)c3)c2)CC1
active: growth inhibition [4] 100%
inactive: growth inhibition [1] 44% | inhibition [2] 35% | inhibition [3] 2% | outcome [5] | outcome [6] | outcome [7] | outcome [8]

c1ccc2[nH]c(-c3ccc(-c4ccc(CN5CCN(c6ccncc6)CC5)cc4)s3)nc2c1
inactive: inhibition [2] 25% | inhibition [3] -5% | outcome [5] | outcome [6] | outcome [7] | outcome [8]
active: growth inhibition [1] 100% | growth inhibition [4] 101%

CCNc1cc(C(=O)N[C@@H](Cc2ccccc2)[C@H](O)CNC2CCC(C)(C)C2)cc(N2CCCCS2(=O)=O)c1 (stereo partly drawn)
inactive: inhibition [2] 3% | inhibition [3] 6% | outcome [5] | outcome [6] | outcome [7] | outcome [8]
active: growth inhibition [1] 98% | growth inhibition [4] 96%

O=C(NC1CC1)c1ccc(N2CCCCN2CCc2ccccc2)c(C(F)(F)F)c1
inactive: inhibition [2] -9% | inhibition [3] -4% | outcome [5] | outcome [6] | outcome [7] | outcome [8]
active: growth inhibition [1] 84% | growth inhibition [4] 98%

N#CC(c1cccc(Cl)c1)c1ccc2c(C(F)(F)F)cc(C(F)(F)F)nc2n1 (stereo not drawn)
inactive: inhibition [3] 4% | outcome [5] | outcome [6] | outcome [7] | outcome [8]
active: growth inhibition [1] 97% | inhibition [2] 52% | growth inhibition [4] 96%

O=C(Nc1cccc(-c2cccc(-c3nc4ccc(C(F)(F)F)cc4[nH]3)c2)c1)Nc1ccc(F)c(F)c1F
active: growth inhibition [1] 100% | inhibition [2] 71% | growth inhibition [4] 99%
inactive: inhibition [3] 6% | outcome [5] | outcome [6] | outcome [7] | outcome [8]

CC(C)(C)c1ccc(CNC(=O)c2ccc(-c3nc4ccc(C(C)(C)C)cc4[nH]3)cc2)cc1
inactive: growth inhibition [1] 49% | inhibition [2] 21% | inhibition [3] 3% | outcome [5] | outcome [6] | outcome [7] | outcome [8]
active: growth inhibition [4] 96%

CCCc1cn2c3c(cc(C(=O)N[C@@H](Cc4ccccc4)[C@H](O)CNC4CCOCC4)cc13)N(C)S(=O)(=O)CC2
active: growth inhibition [1] 98% | growth inhibition [4] 99%
inactive: inhibition [2] 1% | inhibition [3] 3% | outcome [5] | outcome [6] | outcome [7] | outcome [8]
